# Assay results: PubChem BioAssay
# System: not listed separately
# Experiment: probe aLefty2 binding to arrayed compounds – biochemical, biotinylated probe, 635/667 nm fluorescence, primary screen (AID 1094);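 note: score merges spot fluorescence near 667 nm with spot signal-to-noise ratio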
# Details: small-molecule microarray, higher = more signal
row,Structure (SMILES),composite z-score
1,COc1cccc(C)c1NC(=O)O[C@H]1[C@H](OC(=O)Nc2ccccc2)[C@H](OC(=O)Nc2ccccc2)[C@@H](OC)O[C@@H]1CO,0.0682
2,C=CCC(OC(C)=O)[C@@H]1[C@@H](N(Cc2ccc(-c3ccccc3)cc2)C(=O)c2cccc3ccccc23)c2cc(OCCCO)ccc2N1C(=O)c1ccc2ccccc2n1 (some centres not stated),0.0469
3,O=C1O[C@H](c2ccccc2)[C@H](c2ccccc2)N2[C@H]1[C@@H](C(=O)N1CCN(c3ncccn3)CC1)[C@]1(C(=O)Nc3ccc(C#CCCO)cc31)[C@H]2c1ccc(OCCO)cc1,0.152
4,COC(=O)[C@@]1(Cc2ccccc2N=[N+]=[N-])N=C(c2ccc(OCCCO)cc2)O[C@H]1c1ccccc1,-0.0654

# System: Noggin (protein binding on small-molecule microarray)
# Experiment: small molecules binding Noggin protein – biochemical, 635/667 nm fluorescence, primary screen (AID 1095);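 note: score merges 667 nm feature fluorescence with signal to noise over triplicate slides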
# Details: 635 nm fluorescence, higher = more signal
row,Structure (SMILES),composite z-score
1,COCC(=C=CC[C@@H](O)c1ccccc1OCCO)C[C@@H](O)c1ccccn1,0.416
2,COc1ccc([Si](C)(C)[C@H]2[C@H](CCO)O[C@@]3(C(=O)N(Cc4cccc(N5CCOC5=O)c4)c4ccccc43)[C@@H]2C)cc1,0.459
3,COC(=O)C(CC#Cc1ccc2c(c1)[C@]1(C(=O)N2)[C@H](C(=O)N2CCc3cc(OC)c(OC)cc3C2)[C@H]2C(=O)O[C@H](c3ccccc3)[C@H](c3ccccc3)N2[C@@H]1c1ccc(O)cc1)C(=O)OC,1.88
4,COc1ccc([Si](C)(C)[C@H]2[C@H](CCn3cc(CCO)nn3)O[C@@]3(C(=O)N(Cc4cccc(N5C(=O)c6cccc7cccc5c67)c4)c4ccccc43)[C@@H]2C)cc1,1.03
5,C[C@H]1ON(c2ccccc2)[C@@H](c2ccccc2)[C@@H]1C(=O)N1C(=O)OC[C@@H]1c1ccccc1,0.743
6,COc1ccc(C#Cc2ccc3c(c2)[C@]2(C(=O)N3)[C@H](C(=O)O)[C@H]3C(=O)O[C@H](c4ccccc4)[C@H](c4ccccc4)N3[C@@H]2c2ccc(OCCO)cc2)cc1,1
7,C=CCC(OC(C)=O)[C@@H]1[C@@H](N(Cc2ccc(-c3ccccc3)cc2)C(=O)Cc2ccc(OC)cc2)c2cc(OCCCO)ccc2N1C(=O)c1ccc(-c2ccccc2)cc1 (some centres not stated),-0.0829
8,Cc1ccc(S[C@]2(C(=O)NCC(C)C)CC(=O)N(C3CCCCC3)[C@@H]2c2ccc(CO)cc2I)cc1,0.165
9,COC(=O)C(CC#Cc1ccc2c(c1)[C@]1(C(=O)N2)[C@H](c2ccc(OCCO)cc2)N2[C@H](c3ccccc3)[C@H](c3ccccc3)OC(=O)[C@H]2[C@@H]1C(=O)O)C(=O)OC,0.612
10,[N-]=[N+]=NCc1ccccc1C[C@@]1(C(=O)NCCN2CCOCC2)N=C(c2ccc(OCCCO)cc2)O[C@@H]1c1ccccc1CN=[N+]=[N-],1.11
11,C[C@]12C(=O)N(CCCO)[C@@H]3C(=O)N(c4ccc(Cl)cc4)CC=CC31O[C@@H]1/C=C\CCCOC(=O)C12 (some centres not stated),-0.441
12,CCCCC(O)C1C=CC2C(=O)N(Cc3ccccc3)C(=O)C2N1n1cnnc1 (configuration not stated),0.159
13,Cc1ccccc1C(O)C1C=CC2C(=O)N(C)C(=O)C2N1Nc1ccc([N+](=O)[O-])cc1[N+](=O)[O-] (configuration not stated),0.17
14,COCCOC(=O)N1C(=O)[C@@]2(c3cc(C#Cc4ccc(OC)cc4)ccc31)[C@H](C(=O)N1CCc3cc(OC)c(OC)cc3C1)[C@H]1C(=O)O[C@H](c3ccccc3)[C@H](c3ccccc3)N1[C@@H]2c1ccc(OCCO)cc1,1.22
15,O=c1c2ccc(Br)cc2nc(-c2ccccc2)n1Cc1cccc(O)c1,-0.0706
16,Cc1ccc(S[C@]2(C(=O)NCCN3CCOCC3)CC(=O)N(C3Cc4ccccc4C3)[C@@H]2c2ccc(CO)cc2)cc1,-1.11
17,C=CC[C@@]1(C(=O)NCCN2CCOCC2)N=C(c2ccc(OCCCO)cc2)O[C@@H]1c1ccccc1,2.08
18,C[C@H]1NC(=O)C([C@@H](C)OCc2ccccc2)NC(=O)[C@@]23C(=O)N[C@@H](Cc4ccccc4)C2[C@H](C)[C@@]2(C)O[C@H]2C3/C=C/CC/C=C/CNC1=O (some centres not stated),0.598
19,C/C=C/[C@@H](CCn1cc([C@H](O)c2ccccc2)nn1)[Si](C)(C)c1ccc(OC)cc1,-0.385
20,CCCC=C(CCC)[C@@H](NC(=O)Cc1ccccc1)c1ccc(C(=O)OC)cc1,0.234
21,C=C(COC)/C(=C/C[C@@H](OC(=O)c1ccncc1)c1cccc(OCCO)c1)c1cc(C(=O)OC)ccc1OC,1.32
22,COc1cc(NN2C(C(O)c3ccc(I)cc3)C=CC3C(=O)N(C)C(=O)C32)cc(OC)c1OC (configuration not stated),-0.131
23,COCCCNC(=O)[C@@]1(Cc2ccccc2CN=[N+]=[N-])N=C(c2ccc(OCCCO)cc2)O[C@H]1c1ccccc1N=[N+]=[N-],0.399
